{"source": "PubChem BioAssay (NCI)", "note": "Compounds without any hit were thinned out: in the full panel of roughly 83,000, 20% have a hit.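 In brief: 96-well plates, 48 h treatment, single concentration, percent growth endpoint.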 The source made the active and inactive calls. The calls were made as follows: active = growth percent below 10; inactive = the rest.", "data": [{"tested_on": "NCI-H522 lung", "assay": "NCI-60 one-dose screen, 48 h (100 = growth as untreated, 0 = no growth, -100 = all killed)", "conditions": "10 µM unless noted", "values": [{"smiles": "CS(=O)(=O)c1ccc(/C(=N/NC(N)=S)c2ccc(F)cc2)cc1", "growth": "99.6% (inactive)"}, {"smiles": "CC1(C)CC[C@]2(CO)CC[C@]3(C)C(=CC[C@@H]4[C@@]5(C)CCNCC(C)(C)[C@@H]5CC[C@]43C)[C@@H]2C1", "growth": "70.7% (inactive)"}, {"smiles": "C=C(CNCCc1ccc(O)cc1)[C@@H]1CC[C@]2(CO)CC[C@]3(C)[C@H](CC[C@@H]4[C@@]5(C)CCC(N)C(C)(C)[C@@H]5CC[C@]43C)[C@@H]12", "note": "(stereo not given in full)", "growth": "-64.8% (active)"}, {"smiles": "C(=N\\Nc1nnc2n1N=C(c1ccccc1)CS2)/c1ccc(OCc2ccccc2)cc1", "growth": "88.1% (inactive)"}, {"smiles": "O=C(/C=C\\c1ccc(O)c(O)c1)c1ccccc1O", "growth": "-61.3% (active)"}, {"smiles": "COc1ccc(/C=C2/CCc3cc4ccc(OC)cc4[o+]c32)c(O)c1", "growth": "77.5% (inactive)"}, {"smiles": "Cc1ccc(-c2nnc(SCc3nc(N)nc(Nc4ccccc4F)n3)n2-c2ccccc2)cc1", "growth": "81.5% (inactive)"}, {"smiles": "O=C(Nc1cccc(Cl)c1)Oc1c(Cl)c(Cl)c(Cl)c(Cl)c1Cl", "growth": "83.9% (inactive)"}, {"smiles": "COc1ccc(-c2csc(NC(=O)CSc3nc(C)cc(=O)[nH]3)n2)cc1", "growth": "86.7% (inactive)"}, {"smiles": "Cc1c(C)c2c(c(C)c1OC(=O)CCC(=O)[O-])CCC(C)(CCCCCCCCCCC[P+](c1ccccc1)(c1ccccc1)c1ccccc1)O2", "note": "(stereo not given)", "growth": "-25.9% (active)"}, {"smiles": "CCN(CC)CCCNC(=O)c1c2c(n3ccccc13)C(=O)c1ncccc1C2=O", "growth": "-79% (active)"}, {"smiles": "O=C(/C=C/c1ccc([N+](=O)[O-])cc1)c1cccc(Nc2nc(Nc3ccccc3)nc(Nc3ccccc3)n2)c1", "growth": "78.7% (inactive)"}, {"smiles": "CN1CC(c2ccccc2)C(C(=O)c2ccc(Br)cc2)C12C(=O)Nc1ccccc12", "note": "(stereo not given)", "growth": "83% (inactive)"}, {"smiles": "COCCNC(=O)Cc1cc(-c2ccc(Cl)cc2)n(-c2ccccc2)c1C", "growth": "58.8% (inactive)"}, {"smiles": "CNc1nc2ncc(-c3c(C)noc3C)cc2n1Cc1ccccc1", "growth": "57.1% (inactive)"}, {"smiles": "CC1(C)CC[C@]2(CO)CC[C@]3(C)[C@H](CC[C@@H]4[C@@]5(C)CC[C@H](O)C(C)(C)[C@@H]5CC[C@]43C)[C@H]2[C@H]1O", "growth": "84.8% (inactive)"}, {"smiles": "COC(=O)[C@@H](Cc1c[nH]c2ccccc12)NC[C@@H](O)CN1C(=O)/C(=C\\c2cc(OC)c(OC)c(OC)c2)c2ccccc21", "growth": "67.4% (inactive)"}, {"smiles": "CCc1ccc(Cc2cnc(NC(=O)c3cc(C)oc3C)s2)cc1", "growth": "19.6% (inactive)"}, {"smiles": "CN1CCN(CC(=O)N(C)c2ccc(N=C(c3ccccc3)c3c(O)[nH]c4ccc([N+](=O)[O-])cc34)cc2)CC1", "growth": "86.8% (inactive)"}, {"smiles": "COc1cc2c(c(OC)c1OC)CCC(c1cccc(NC(=O)c3cccc(Cl)c3)c1)O2", "note": "(stereo not given)", "growth": "62.1% (inactive)"}, {"smiles": "O=C1C2C(c3cccs3)C=C(c3ccc(Cl)cc3)N2C(=S)N1c1ccccc1", "note": "(stereo not given)", "growth": "98.6% (inactive)"}, {"smiles": "CCN1CCN(c2cc(C(=O)Nc3cccc(Nc4ccc5c(OC)cccc5n4)c3)cc(C(F)(F)F)c2)CC1", "growth": "-45.2% (active)"}, {"smiles": "CCCNNC(=O)c1ccc(CNC(=O)/C=C/c2ccccc2)cc1", "growth": "38.3% [2.5 µM] (inactive)"}, {"smiles": "CC(=O)Oc1ccccc1C(=O)N(Cc1ccc2c(Cl)cc(Cl)c(O)c2n1)c1ccccc1", "growth": "72.2% (inactive)"}, {"smiles": "CN(C)c1ccc(/C=N/NC(=O)CSc2nc3sc4c(c3c(=O)n2-c2ccccc2)CCCCC4)cc1", "growth": "21.2% (inactive)"}, {"smiles": "N#Cc1nn(-c2ccccn2)c(N)c1C#N", "growth": "67.4% (inactive)"}, {"smiles": "CC(Cc1cccc2ccccc12)C(N)=O", "note": "(stereo not given)", "growth": "96.6% (inactive)"}, {"smiles": "Cc1nc2ccccc2c(/C=C/c2ccc(Br)cc2)c1C(=O)/C=C/c1ccccc1", "growth": "-34.9% (active)"}, {"smiles": "c1ccc2[nH]c(-c3ccc(-c4nccc5c4[nH]c4ccccc45)cc3)nc2c1", "growth": "27.3% (inactive)"}, {"smiles": "Cc1[nH]c(C(=O)Nc2ccc(C(N)=O)cc2OC(C)C)c(Cl)c1Cl", "growth": "91.7% (inactive)"}, {"smiles": "C/C=C(/C)C(=O)O[C@@H]1CC(C)(C)CC2C34OC(=O)[C@@]21CC[C@@]3(C)[C@]1(C)CCC2C(C)(C)C(=O)CC[C@]2(C)C1C[C@@H]4O", "note": "(stereo not given in full)", "growth": "72.1% (inactive)"}, {"smiles": "C=C(C[n+]1ccccc1)[C@@H]1CC[C@]2(C(=O)OC)CC[C@]3(C)[C@H](CC[C@@H]4[C@@]5(C)CCC(=O)C(C)(C)[C@@H]5CC[C@]43C)[C@@H]12", "growth": "55.5% (inactive)"}, {"smiles": "COC(=O)c1c(C(=O)OC)c2ccc3c4ncccc4ccc3n2c1C(=O)c1ccc(C)cc1", "growth": "68% (inactive)"}, {"smiles": "O=C1c2ccccc2-c2c1c1ccncc1c(=O)n2CCCn1ccnc1", "growth": "29.6% (inactive)"}, {"smiles": "O=C1Nc2ccccc2/C1=C/c1cccn1CCCCCCn1c2ccccc2c(=O)c2ccccc21", "growth": "66% (inactive)"}, {"smiles": "O=C(Nc1ccccc1CNc1nc(Nc2ccc(OCCN3CCCC3)cc2)ncc1Cl)NC1CCCCC1", "growth": "113% (inactive)"}, {"smiles": "CSc1nc(CC(C)C)c(C#N)c(=O)n1C", "growth": "39.2% (inactive)"}, {"smiles": "CS(=O)(=O)Nc1cc(-c2ccc3ncnc(Nc4cccc(Cl)c4)c3c2)cnc1Cl", "growth": "2.07% (active)"}, {"smiles": "N#Cc1c(-c2ccc(Cl)cc2)nc(NN=Cc2cccc(Cl)c2)nc1N1CCOCC1", "growth": "94.5% (inactive)"}, {"smiles": "CNC1=C([N+](=O)[O-])C(c2ccc(OC)cc2)C(C#N)=C(c2ccc[nH]2)O1", "note": "(stereo not given)", "growth": "92.3% (inactive)"}]}]}
